These results are taken from PubChem BioAssay (EPA / NIEHS).

Assay [1] in a line: ATG_E_Box_CIS: Attagene CIS-FACTORIAL HepG2 Assay for human Enhancer Box (E-box) (AID 2282936). The following applies: HepG2 E-box cis-reporter transcription, actives raise or lower the signal. In short, it runs like this:
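Cells: HepG2 (human liver), transient MRTU transfection. Exposure 24 h. RNA → oligo(dT) RT → PCR → 6-FAM label → HpaI → CE. Activity fitted both directions relative to DMSO.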

The nature of assay [2]: ATG_M_61_CIS: Attagene CIS-FACTORIAL HepG2 Assay for M61 Transcription Factor (Internal Marker) (AID 2282937). The following applies: HepG2 Attagene CIS-FACTORIAL M61 internal marker reporter; actives raise or lower the signal. In short, it runs like this:
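Readout: fluorescent reporter mRNA fragments resolved by capillary electrophoresis after RT-PCR. Transiently transfected human HepG2 cells carried MRTU constructs reporting endogenous TF activity; 24 h chemical exposure; gain or loss of signal fitted relative to DMSO.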

The nature of assay [3]: ATG_M_19_CIS: Attagene CIS-FACTORIAL HepG2 Assay for M19 Transcription Factor (Internal Marker) (AID 2282939). The following applies: HepG2 Attagene CIS-FACTORIAL M19 internal marker reporter; actives raise or lower the signal. In outline:
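Chemical-treated HepG2 (24 h) with MRTU constructs; reporter transcripts detected by fluorescent RT-PCR fragment analysis on capillary electrophoresis. Internal background marker, DMSO as baseline.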

A short description of assay [4]: ATG_ERE_CIS: Attagene CIS-FACTORIAL HepG2 Assay for Estrogen Response Element (ERE) (AID 2282940). The following applies: HepG2 ERE cis-reporter, Attagene RNA transcript; actives raise or lower the signal. In short, it runs like this: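 Human liver cells (HepG2) bearing transiently transfected, promoter-regulated reporter units were exposed 24 h. Reporter mRNA induction was detected by capillary electrophoresis of labelled RT-PCR products and fitted bidirectionally to DMSO.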

The nature of assay [5]: ATG_Ets_CIS: Attagene CIS-FACTORIAL HepG2 Assay for human Erythroblast Transformation Specific (ETS) (AID 2282941). The settings on record: HepG2 ETS cis-reporter transcription, actives raise or lower the signal. In outline: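 Steps: transfect HepG2 with multiple reporter units; treat compound 24 h; isolate RNA, DNase-treat, reverse-transcribe; PCR-amplify, label with 6-FAM, digest with HpaI; separate by capillary electrophoresis. Activity fitted both directions versus DMSO.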

The target of assay [6] is Hepatocyte nuclear factor 3-beta (Homo sapiens) (UniProt Q9Y261). The assay can be described thus: ATG_FoxA2_CIS: Attagene CIS-FACTORIAL HepG2 Assay for human Forkhead box A2 (FOXA2) (AID 2282942). The settings on record: HepG2 cis-reporter transcription factor activity, 24 h; actives raise or lower the signal. In outline:
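Readout: fluorescent reporter transcripts resolved by capillary electrophoresis after RT-PCR. Transiently transfected HepG2, 24 h compound exposure, endogenous TF activity at cis promoter elements. Gain or loss of signal fitted relative to DMSO.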

The nature of assay [7]: ATG_FoxO_CIS: Attagene CIS-FACTORIAL HepG2 Assay for human Forkhead box O (FoxO) (AID 2282943). The settings on record: HepG2 Attagene cis-reporter, FoxO element, mRNA; actives raise or lower the signal. In outline:
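Human hepatoma HepG2 cells carry transiently introduced reporter transcription units controlled by cis promoter elements. Chemical treatment lasted 24 h, and mRNA signal was compared with DMSO.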

A short description of assay [8]: ATG_GATA_CIS: Attagene CIS-FACTORIAL HepG2 Assay for human GATA Binding Protein (AID 2282944). The following applies: HepG2 GATA cis-element reporter, Attagene multiplex mRNA; actives raise or lower the signal. In short, it runs like this:
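Transfected cis-reporter HepG2 cells were treated with chemicals for 24 hours. Total RNA was then converted to cDNA, amplified with reporter-specific primers and analysed by fluorescent capillary electrophoresis, using DMSO-treated wells as baseline.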

A short description of assay [9]: ATG_GLI_CIS: Attagene CIS-FACTORIAL HepG2 Assay for human Zinc Finger Protein GLI1 (AID 2282945). The following applies: HepG2, Attagene cis-factorial reporter mRNA, GLI element; actives raise or lower the signal. In outline:
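Bidirectional curve fits relative to DMSO, using reporter mRNA levels from RT-PCR plus capillary electrophoresis. Cells were HepG2 transiently carrying cis-regulated reporter constructs, harvested 24 h after dosing.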

For assay [10], the target named is Bile acid receptor (Homo sapiens) (UniProt Q96RI1). Description: ATG_IR1_CIS: Attagene CIS-FACTORIAL HepG2 Assay for human Nuclear Receptor Subfamily 1 Group H Member 4 (NR1H4), IR1 submotif (AID 2282946). The following applies: IR1 reporter transcription, actives raise or lower the signal. In short, it runs like this:
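Cells (human HepG2) carry transiently transfected cis-promoter reporter transcription units. Compounds are incubated 24 h, total RNA is reverse-transcribed and amplified, and labelled fragments are resolved by capillary electrophoresis. Curves use DMSO as baseline.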

The nature of assay [11]: ATG_GRE_CIS: Attagene CIS-FACTORIAL HepG2 Assay for human Glucocorticoid Response Elements (GRE) (AID 2282947). The following applies: HepG2 GRE cis-reporter, Attagene multiplex mRNA; actives raise or lower the signal. In short, it runs like this: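 Transient MRTU transfection of human HepG2 liver cells; cis-regulated reporters report endogenous factors. 24 h dosing → RNA isolation → RT-PCR → 6-FAM primer extension → HpaI cut → CE fragment analysis. Bidirectional fit, DMSO negative control.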

The nature of assay [12]: ATG_ISRE_CIS: Attagene CIS-FACTORIAL HepG2 Assay for human Interferon Regulatory Factor 1 (IRF1) binding to an Interferon-Stimulated Response Element (ISRE) (AID 2282948). The following applies: HepG2 ISRE cis-reporter (Attagene), mRNA transcription readout; actives raise or lower the signal. In short, it runs like this:
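Transfected HepG2 (multiple reporter transcription units, cis elements) dosed 24 h. RNA → oligo(dT) RT → PCR → 6-FAM primer extension → HpaI → CE. DMSO = negative control/baseline.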

The nature of assay [13]: ATG_M_32_CIS: Attagene CIS-FACTORIAL HepG2 Assay for M32 Transcription Factor (Internal Marker) (AID 2282949).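 Also: background control marker of the multiplexed CIS panel rather than a real target.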 The settings on record: HepG2 Attagene cis-factorial M32 reporter, mRNA; actives raise or lower the signal. In short, it runs like this:
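HepG2 cells transiently transfected with multiplexed cis-regulated reporter units, dosed 24 h. Reporter mRNA quantified by RT-PCR, 6-FAM labelling, HpaI digestion and capillary electrophoresis; bidirectional fit vs DMSO.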

A short description of assay [14]: ATG_M_06_CIS: Attagene CIS-FACTORIAL HepG2 Assay for M06 Transcription Factor (Internal Marker) (AID 2282950). The settings on record: HepG2 Attagene CIS-FACTORIAL M06 internal marker reporter; actives raise or lower the signal. In outline: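 Cells (HepG2, transiently carrying cis-driven reporter units) receive chemical for 24 h before RNA isolation. Reporter cDNA is PCR-amplified, FAM-labelled by primer extension, HpaI-digested and sized on a capillary analyser.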

Assay [15] has as its target Hypoxia-inducible factor 1-alpha (Homo sapiens) (UniProt Q16665). The assay can be described thus: ATG_HIF1a_CIS: Attagene CIS-FACTORIAL HepG2 Assay for human Hypoxia Inducible Factor 1 (HIF1A) (AID 2282951). The settings on record: HepG2 Attagene cis-factorial HIF1a reporter transcription; actives raise or lower the signal. In outline:
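RT-PCR/capillary electrophoresis fluorescence readout of reporter transcripts from endogenous-TF-driven cis elements in transfected HepG2 cells, 24 h exposure; activity fitted in both directions against DMSO controls.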

The target of assay [16] is Hepatocyte nuclear factor 6 (Homo sapiens) (UniProt Q9UBC0). Description: ATG_HNF6_CIS: Attagene CIS-FACTORIAL HepG2 Assay for human Hepatocyte Nuclear Factor 6 (HNF6) (AID 2282952). The settings on record: HepG2 Attagene cis-factorial HNF6 reporter transcription; actives raise or lower the signal. In outline: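 HepG2 cells transiently transfected with cis-element-driven multiple reporter transcription units, dosed 24 h; reporter mRNA quantified by RT-PCR, FAM primer extension, HpaI digestion and capillary electrophoresis; bidirectional fit versus DMSO baseline.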

The target of assay [17] is Heat shock factor protein 1 (Homo sapiens) (UniProt Q00613). Description: ATG_HSE_CIS: Attagene CIS-FACTORIAL HepG2 Assay for human Heat Shock Transcription Factor 1 (HSE) (AID 2282953). The settings on record: HepG2 HSE cis-reporter, Attagene RNA transcription; actives raise or lower the signal. In outline: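 Liver-derived HepG2 cells carry transiently introduced multiple reporter units governed by cis promoters. Reporter RNA measured 24 h post-dose through reverse transcription, PCR amplification, fluorescent labelling and capillary electrophoresis, normalised to DMSO.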

A short description of assay [18]: ATG_MRE_CIS: Attagene CIS-FACTORIAL HepG2 Assay for human Metal Responsive Element (MRE) (AID 2282954). The settings on record: HepG2 MRE cis-reporter transcription, Attagene multiplex; actives raise or lower the signal. In short, it runs like this:
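Transient MRTU transfection of HepG2 (FuGene 6); 24 h dosing; total RNA → oligo(dT) RT, PCR, 6-FAM primer extension, HpaI cut, CE. Bidirectional fit vs DMSO.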

Assay [19] can be described thus: ATG_PBREM_CIS: Attagene CIS-FACTORIAL HepG2 Assay for human Phenobarbital-responsive Enhancer Module (PBREM) (AID 2282955). The settings on record: HepG2 PBREM cis-reporter, Attagene multiplexed transcription; actives raise or lower the signal. In short, it runs like this:
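Reporter mRNA read by RT-PCR, 6-FAM primer extension, HpaI digestion and capillary electrophoresis. Transfected HepG2 cells, 24 h compound exposure. Gain or loss of signal fitted bidirectionally relative to DMSO baseline.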

Calls of active or inactive are those of the source. The calls were made as follows: active = hit-call score of the fitted dose curve at least 0.9, where 1 is the maximum; inactive = score below 0.9.

Chain of Hepatocyte nuclear factor 6 (Homo sapiens) (Q9UBC0 whole entry, looked up): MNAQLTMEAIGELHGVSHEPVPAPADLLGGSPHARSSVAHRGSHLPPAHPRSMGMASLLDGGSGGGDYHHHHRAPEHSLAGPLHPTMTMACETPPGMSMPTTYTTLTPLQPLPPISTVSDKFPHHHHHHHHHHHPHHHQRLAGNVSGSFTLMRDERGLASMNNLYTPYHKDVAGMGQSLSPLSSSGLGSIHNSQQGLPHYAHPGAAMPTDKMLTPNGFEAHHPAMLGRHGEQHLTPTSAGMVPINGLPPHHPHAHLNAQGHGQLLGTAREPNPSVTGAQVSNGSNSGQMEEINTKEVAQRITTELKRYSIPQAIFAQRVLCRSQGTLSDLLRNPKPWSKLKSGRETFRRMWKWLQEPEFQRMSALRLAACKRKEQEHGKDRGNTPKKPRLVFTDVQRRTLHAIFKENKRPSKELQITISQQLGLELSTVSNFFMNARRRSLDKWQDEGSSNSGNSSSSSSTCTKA
Chain of Hypoxia-inducible factor 1-alpha (Homo sapiens) (Q16665 whole entry, looked up): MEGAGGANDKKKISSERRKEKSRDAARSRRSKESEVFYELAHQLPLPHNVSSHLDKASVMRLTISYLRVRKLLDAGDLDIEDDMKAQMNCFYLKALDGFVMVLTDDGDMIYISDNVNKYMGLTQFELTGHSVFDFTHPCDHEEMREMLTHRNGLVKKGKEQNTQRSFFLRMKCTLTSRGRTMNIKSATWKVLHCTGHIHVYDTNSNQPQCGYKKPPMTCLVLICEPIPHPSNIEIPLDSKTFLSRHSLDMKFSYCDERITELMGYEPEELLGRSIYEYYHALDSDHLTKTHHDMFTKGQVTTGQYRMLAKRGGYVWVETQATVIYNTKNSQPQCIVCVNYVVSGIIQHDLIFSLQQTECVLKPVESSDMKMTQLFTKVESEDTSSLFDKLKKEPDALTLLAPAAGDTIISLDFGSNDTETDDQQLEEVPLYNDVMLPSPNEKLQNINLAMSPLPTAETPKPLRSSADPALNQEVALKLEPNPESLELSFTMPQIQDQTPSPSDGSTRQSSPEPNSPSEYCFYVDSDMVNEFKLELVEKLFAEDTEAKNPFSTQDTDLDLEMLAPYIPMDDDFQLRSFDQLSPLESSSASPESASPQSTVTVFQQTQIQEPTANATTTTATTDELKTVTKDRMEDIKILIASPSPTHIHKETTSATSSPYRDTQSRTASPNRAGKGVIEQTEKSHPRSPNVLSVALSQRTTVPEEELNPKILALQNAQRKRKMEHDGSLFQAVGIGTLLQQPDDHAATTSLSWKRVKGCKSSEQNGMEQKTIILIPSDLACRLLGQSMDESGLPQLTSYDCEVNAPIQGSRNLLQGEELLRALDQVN
Chain of Hepatocyte nuclear factor 3-beta (Homo sapiens) (Q9Y261 whole entry, looked up): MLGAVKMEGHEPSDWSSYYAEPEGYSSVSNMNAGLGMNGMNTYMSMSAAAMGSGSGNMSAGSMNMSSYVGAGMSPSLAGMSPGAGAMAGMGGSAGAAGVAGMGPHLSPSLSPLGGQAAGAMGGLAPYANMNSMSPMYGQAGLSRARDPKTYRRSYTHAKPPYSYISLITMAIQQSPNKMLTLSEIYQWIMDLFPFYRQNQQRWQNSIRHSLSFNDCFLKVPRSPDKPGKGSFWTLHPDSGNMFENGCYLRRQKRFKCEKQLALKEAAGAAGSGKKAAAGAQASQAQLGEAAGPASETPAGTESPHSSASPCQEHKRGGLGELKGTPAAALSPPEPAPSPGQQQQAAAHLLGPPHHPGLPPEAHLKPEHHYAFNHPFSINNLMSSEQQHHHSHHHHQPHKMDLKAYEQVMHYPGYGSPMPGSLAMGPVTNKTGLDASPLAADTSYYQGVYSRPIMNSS
Chain of Heat shock factor protein 1 (Homo sapiens) (Q00613 whole entry, looked up): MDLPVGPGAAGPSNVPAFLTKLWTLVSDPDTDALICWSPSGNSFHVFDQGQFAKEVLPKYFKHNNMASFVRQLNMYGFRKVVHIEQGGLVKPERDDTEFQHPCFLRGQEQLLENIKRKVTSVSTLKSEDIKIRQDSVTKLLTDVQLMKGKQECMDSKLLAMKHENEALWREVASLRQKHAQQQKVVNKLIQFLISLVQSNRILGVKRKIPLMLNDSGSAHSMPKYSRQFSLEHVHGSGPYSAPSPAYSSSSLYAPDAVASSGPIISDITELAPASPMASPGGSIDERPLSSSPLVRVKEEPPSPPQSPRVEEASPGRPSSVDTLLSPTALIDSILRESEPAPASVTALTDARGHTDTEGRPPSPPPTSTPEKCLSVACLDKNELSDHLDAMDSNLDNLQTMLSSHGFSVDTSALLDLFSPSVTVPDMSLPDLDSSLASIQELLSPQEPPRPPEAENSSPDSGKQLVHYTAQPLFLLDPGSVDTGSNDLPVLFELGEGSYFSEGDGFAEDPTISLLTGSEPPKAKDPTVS
Chain of Bile acid receptor (Homo sapiens) (Q96RI1 whole entry, looked up, the tested form may be a part): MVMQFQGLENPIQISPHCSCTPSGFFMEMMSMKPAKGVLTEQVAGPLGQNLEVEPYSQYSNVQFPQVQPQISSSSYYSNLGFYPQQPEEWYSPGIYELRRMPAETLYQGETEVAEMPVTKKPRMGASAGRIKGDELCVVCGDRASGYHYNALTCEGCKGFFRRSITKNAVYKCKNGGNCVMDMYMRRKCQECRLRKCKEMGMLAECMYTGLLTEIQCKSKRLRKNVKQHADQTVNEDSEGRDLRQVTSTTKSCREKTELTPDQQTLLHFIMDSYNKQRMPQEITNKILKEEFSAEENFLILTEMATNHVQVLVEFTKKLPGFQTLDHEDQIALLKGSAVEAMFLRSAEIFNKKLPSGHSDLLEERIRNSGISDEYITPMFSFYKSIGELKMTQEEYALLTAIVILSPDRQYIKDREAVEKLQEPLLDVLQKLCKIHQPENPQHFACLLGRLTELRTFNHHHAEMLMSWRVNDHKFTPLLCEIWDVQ

Regarding `C=C(C)C(=O)OCCO`, the outcome in assay [1], in assay [2], in assay [3], in assay [4], in assay [5] and in assay [6] was inactive. The call in [7], in [8], in [9], in assay [10], in assay [11] and in [12] was inactive. Also, the outcome in assay [13], in assay [14], in [15], in [16], in [17] and in assay [18] was inactive. Besides, the result in assay [19] was inactive.

Usually AC50 stands for the concentration giving half of the maximal activity seen. As to `CCC(C)OC(=O)c1ccc(O)cc1` (stereo not given), the result in assay [1], in [2], in assay [3], in assay [5], in assay [6] and in assay [7] was inactive. Also, the call in assay [8], in [9], in [11], in [12], in [13] and in [14] was inactive. In addition, the outcome in assay [15], in assay [16], in assay [17], in assay [18] and in assay [19] was inactive. For the same compound, the AC50 in [4] was 0.868 µM (active).

Turning to `Cn1c(=O)[nH]c2ncn(C)c2c1=O`, the outcome in assay [1], in assay [2], in assay [3], in assay [4], in assay [5] and in assay [6] was inactive. For the same compound, the compound was called inactive in assay [7], in [8], in assay [9], in [10], in assay [11] and in [12]. The outcome in [13], in assay [14], in assay [16], in assay [17] and in assay [18] was inactive.

As to `[Cl][Nd]([Cl])[Cl]`, the result in assay [1], in assay [2], in assay [3], in assay [5], in [8] and in [9] was inactive. Also, the compound was called inactive in assay [11], in [12], in [14], in [15], in assay [16] and in assay [17]. Besides, the call in assay [18] and in assay [19] was inactive.

Take `c1ccc2c(c1)ccc1ncccc12`: the result in assay [1], in [2], in [3], in assay [4], in assay [5] and in assay [6] was inactive. Also, the compound was classed as inactive in assay [7], in [8], in [9], in [11], in assay [13] and in assay [14]. Further, the compound was called inactive in assay [15], in assay [16], in assay [17], in [18] and in [19]. For the same compound, the AC50 in assay [12] is 150 µM (active).

On to `O=c1cc[nH]c(=S)[nH]1`, for which the result in [1], in [2], in [3], in [4], in [5] and in assay [6] was inactive. In addition, the outcome in assay [7], in [8], in assay [9], in [10], in assay [11] and in assay [12] was inactive. The call in [13], in [14], in [15], in [16], in [17] and in [18] was inactive. Also, the outcome in assay [19] was inactive.

As to `CC(=O)OCCC1CCCCC1`, the outcome in assay [1], in assay [2], in assay [3], in assay [4], in assay [5] and in assay [6] was inactive. Moreover, the call in [7], in assay [9], in assay [11], in assay [12], in assay [13] and in [14] was inactive. In addition, the compound was classed as inactive in assay [15], in [16], in [17], in [18] and in [19].

As to `CC(C)CC(O)Cc1ccccc1` (stereo not given), the outcome in [1], in assay [2], in assay [3], in assay [4], in assay [5] and in assay [6] was inactive. Moreover, the compound was called inactive in assay [7], in [8], in assay [9], in [11], in assay [12] and in assay [13]. Moreover, the compound was classed as inactive in assay [14], in assay [15], in [16], in assay [17], in assay [18] and in [19].
